# Assay outcomes from PubChem BioAssay.
# Shown are actives, neighbours in structure and some others; about 5.7% of the full set was active somewhere.
# ssDAF12 agonist: activates DAF-12 receptor from parasite S. stercoralis. HEK293 ssDAF-12/GRIP1 lit1-tk-luc reporter, luminescence; % of 3 µM dafachronic acid response. activation, % at 6.8 µM. hit rate 1% among 370,000. AID 652126;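 active = activation above the mean over all tested compounds plus 3 SD, cut at about 0.9% in these data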;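 also: 0% = DMSO-only wells and 100% = 3 µM delta7-dafachronic acid wells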
# AHR act: activators of human aryl hydrocarbon receptor | P35869 | AHR-responsive luciferase reporter cells, luminescence | activation, % at 5 µM | hit rate 2.5% among 320,000 | AID 2796; in the data active = activation above about 47%;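 also: 0% = vehicle wells and 100% = reference agonist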
# hcDAF12 agonist: activates DAF-12 receptor from parasite H. contortus; HEK293 hcDAF-12 lit1-tk-luc reporter, luminescence; 0% DMSO, 100% Δ7-dafachronic acid; hit rate 1.4% among 370,000; activation, % at 6.8 µM;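 active = activation above the mean of all tested compounds plus 3 SD, cut at about 5.5% in these data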;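 also: 100% = response to 3 µM Δ7-dafachronic acid high control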
# hgDAF12 agonist: hgDAF-12 agonism, primary luciferase screen; activation, % at 6.8 µM; AID 687014; hit rate 1.8% among 370,000; HEK293 GAL4-hgDAF12 UAS-luciferase reporter, agonist luminescence; normalized to butyrate control;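 active = activation above a cutoff set at the mean of all screened compounds plus 3 SD, cut at about 10% in these data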;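 also: 0% = DMSO wells and 100% = sodium butyrate wells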
# DAX1 inh-1: NR0B1 (DAX1) inhibition; hit rate 0.99% among 340,000; HEK293 Gal4-DAX1 luciferase reporter, luminescence; inhibition, % at 6.75 µM;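 active = inhibition above the mean over all tested compounds plus 3 SD, cut at about 4.2% in these data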;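 also: 0% = DAX1-transfected cells with DMSO and 100% = empty-vector control cells with DMSO; inhibition shows as a rise in luminescence from relieved DAX1 repression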
# Target sequence (P51843 207-470 limits assumed): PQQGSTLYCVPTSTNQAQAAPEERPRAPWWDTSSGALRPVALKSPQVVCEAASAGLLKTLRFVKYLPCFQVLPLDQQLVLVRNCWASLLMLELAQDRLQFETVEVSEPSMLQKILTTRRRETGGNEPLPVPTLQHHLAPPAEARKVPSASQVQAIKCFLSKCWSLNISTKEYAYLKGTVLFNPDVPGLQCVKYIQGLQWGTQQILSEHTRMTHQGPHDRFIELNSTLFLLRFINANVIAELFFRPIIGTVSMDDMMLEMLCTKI
# DAX1 inh-2: DAX1 (NR0B1) inhibition, primary screen; HEK293T StAR-luciferase reporter, SF-1/DAX-1 repression relief; inhibition, % at 6.8 µM; hit rate 1.1% among 370,000;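 active = inhibition above the mean over all tested compounds plus 3 SD, cut at about 3.6% in these data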;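 also: 0% = DAX-1 cells with DMSO and 100% = cells lacking DAX-1 with DMSO; higher inhibition means more luminescence from relief of DAX-1 repression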
# AHR act cf: human AHR activation, confirmation | human cells, AHR-responsive luciferase reporter, luminescence | activation, % at 9 µM | shares compounds with AHR act | AID 2845 | hit rate 87% among 2,300; in the data active = activation above about 49%;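 also: HepG2 hepatoma cells carrying a DRE-driven firefly luciferase reporter; 0% = vehicle wells and 100% = reference agonist wells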
# PXR counter: PXR activation, counter-screen for AHR activators | shares compounds with AHR act | cell-based PXR reporter, luciferase luminescence | activation, % at 11.6 µM | hit rate 88% among 2,300 | AID 434939; in the data active = activation above about 11%;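 also: human hepatoma DPX-2 cells expressing full-length human PXR; 0% = DMSO and 100% = reference agonist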
# Numbers without * were called inactive; nt = no result given.
SMILES,ssDAF12 agonist,AHR act,hcDAF12 agonist,hgDAF12 agonist,DAX1 inh-1,DAX1 inh-2,AHR act cf,PXR counter
Cn1cc(C=C2C(=O)OC3(CCCCC3)OC2=O)c2ccccc21,0,5,2,1,1,0,nt,nt
CCS(=O)(=O)n1nc(-c2ccccc2)cc1N,-1,8,-2,-1,1,1,nt,nt
Cc1ccc2cc3c(NC(=O)CC(C)C)nn(C)c3nc2c1,-1,103*,0,-3,0,-1,72*,nt
COc1ccccc1-n1c(SCC(=O)Nc2ccc(NC(C)=O)cc2)nc2c([nH]c3ccccc32)c1=O,1,81*,3,1,1,0,100*,119*
COc1ccc(NC(=O)c2cc(=O)[nH]c3ccccc23)cc1,-1,100*,0,2,0,1,108*,20*
CNC(=O)c1cccnc1Nc1cccc(C(F)(F)F)c1,-1,120*,2,-2,0,0,105*,15*
COc1ccc(C)cc1NC(=O)C(OC(=O)CNC(=O)c1ccc(Br)cc1)c1ccccc1 (stereo unspecified),0,81*,2,-3,1,0,85*,51*
COc1ccc(-c2noc(-c3ccc(Br)o3)n2)cc1,-1,79*,1,9,2,1,107*,17*
CCOC(=O)C1CCCN(C(=O)CC(c2ccccc2)c2ccccc2)C1 (stereo unspecified),-2,0,-2,1,-1,0,nt,nt
CC(C(=O)N(C)C1CCCCC1)N1CCC(C(N)=O)CC1 (stereo unspecified),-2,5,-2,-3,-1,0,nt,nt
CCCc1c(C(=O)Nc2ccc(N3CCOCC3)cc2)cnn1-c1ccccc1,-2,83*,-2,-2,-2,0,102*,12*
CC(=O)c1noc(C)c1C(=O)Nc1nccs1,-1,103*,1,-2,0,0,81*,nt
CCOC(=O)c1oc2ccccc2c1NC(=O)COC,0,89*,0,1,0,-1,104*,15*
O=C1/C(=C/c2cccs2)Cc2ccccc21,-1,5,1,5,-1,0,nt,nt
CC(NC(=O)/C(C#N)=C/c1cccs1)c1ccccc1 (stereo unspecified),-2,4,-1,-2,-2,-2,nt,nt
O=C(N/N=C/c1c[nH]c2ccccc12)C1COc2ccccc2O1 (stereo unspecified),0,92*,0,5,-2,-2,72*,nt
CN(C)S(=O)(=O)c1cccc(NC(=O)/C=C/c2ccccc2[N+](=O)[O-])c1,-1,22,1,2,0,0,nt,nt
c1ccc2c(c1)oc1c(NCCCn3ccnc3)ncnc12,-1,106*,-2,2,0,0,110*,22*
O=C1CCc2cc(S(=O)(=O)Nc3ccccc3Cl)ccc2N1,-1,1,-1,0,1,2,nt,nt
O=C(/C=C/c1ccccc1[N+](=O)[O-])Nc1cccnc1,-1,145*,3,10,1,1,83*,33*
CN(c1ccccc1)S(=O)(=O)c1cc(C(=O)NCc2ccco2)ccc1Cl,-1,nt,-1,-2,0,-1,nt,nt
CCCn1c(NCc2ccc(N(C)C)cc2)nc2ccccc21,-1,29,-2,3,0,1,nt,nt
COc1ccc(NC(=O)c2ccc3snnc3c2)cc1,-1,16,2,3,1,1,nt,nt
CSc1nsc(N/N=C/c2ccc3c(c2)OCO3)c1C#N,0,117*,3,12*,2,2,81*,27*
COc1ccc(-c2cc(-c3cc(OC)ccc3O)[nH]n2)cc1,0,159*,5,13*,3,1,140*,18*
SMILES,ssDAF12 agonist,AHR act,hcDAF12 agonist,hgDAF12 agonist,DAX1 inh-1,DAX1 inh-2,AHR act cf,PXR counter
O=C(NNC(=O)c1cccs1)c1ccc(F)cc1,0,-1,1,1,0,1,nt,nt
Cc1[nH]c2ccccc2c1C(=O)CSc1ccccc1,-1,101*,3,8,0,1,93*,72*
CC(=O)C1=C(C)Nc2ncnn2C1c1ccc(O)cc1 (stereo unspecified),-1,1,2,4,1,0,nt,nt
Cc1nc2ccccc2nc(=O)c1NNc1ccccc1,0,nt,2,9,1,1,nt,nt
COc1cccc(OC)c1C(=O)Nc1nc2ccc([N+](=O)[O-])cc2s1,-1,81*,0,3,0,0,75*,9
CNc1sc(C(=O)c2ccc(F)cc2)c(N)c1-c1nc2ccccc2s1,-1,32,2,1,2,0,nt,nt
Cc1cc(C)c(NC(=O)CSc2nc3ncc(Br)cc3[nH]2)c(C)c1,-1,12,0,3,0,0,nt,nt
C/C(=N\Nc1ccc(F)cc1F)c1ccc(N2CCOCC2)cc1,0,41,2,-3,3,0,nt,nt
Cc1cc(CC(C)C)n(-c2nc3ccccc3c(=O)n2OCc2ccccc2)n1,0,87*,4,1,0,0,99*,74*
COc1ccc(OCc2cc(C(=O)N(C)Cc3nccn3C)no2)c2ccccc12,0,32,0,3,0,0,nt,nt
CCC(=O)N[C@@H]1CC[C@@H](CCNC(=O)Nc2ccc(F)cc2)O[C@@H]1CO,0,nt,0,-4,nt,1,nt,nt
COCCn1c(SCC(=O)Nc2cccc(NC(C)=O)c2)nc2c([nH]c3ccccc32)c1=O,0,108*,1,-3,-1,-1,91*,39*
CCCCCC(=O)Nc1nc(C)c(-c2csc(Nc3cc(OC)ccc3OC)n2)s1,-2,84*,-1,0,-1,0,82*,73*
COc1cc(NC(=O)C/C(C)=N/NC(=O)C2CCCCC2)c(OC)cc1Cl,-1,105*,-1,0,0,0,14,9
Clc1ccc(/C=N\Nc2ccccc2)cc1,-1,14,2,-2,0,1,nt,nt
N#Cc1cccnc1N1CCN(C(=O)COCC(=O)O)CC1,0,0,0,1,4,0,nt,nt
Cc1ccc(O)c(NC(=S)NC(=O)/C=C/c2ccccc2)c1,-1,44,0,-1,1,0,nt,nt
C/C(=N\NC(=O)C(=O)Nc1cc(Cl)ccc1Cl)c1ccncc1,-1,89*,-1,-2,-1,0,1,10
